High-throughput results as filed in PubChem.
This is a sample that favours compounds with a hit; in the whole collection about 6.5% have one here.
NADH coupling = inhibitors of enzymes used to reach an NAD/NADH endpoint; coupled PK/LDH NADH assays, four targets; IC50, µM (top dose mostly 10 µM); hit rate 0.02% among 65,000; AID 774;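 active means single-dose screening hits from any of four coupled enzyme assays that gave an IC50 when retested across doses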;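 further: the DPM-DC format reads NADH fluorescence rather than 340 nm absorbance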
Spn MK inh = S. pneumoniae mevalonate kinase inhibition | purified MK, PK/LDH-coupled NADH absorbance 340 nm | inhibition, % at 10 µM | hit rate 0.48% among 65,000;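 active means ranked among the strongest by inhibition in the single 10 µM screen, a fixed top-ranked set picked for dose follow-up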
A340 absorber = absorbance at 340 nm. compound absorbance at 340 nm, fold over control. AID 708. fold change at 10 µM. 65,000 tested, under 10 active;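 active means at 10 µM dose, initial 340 nm absorbance at least 2 fold that of control wells; inactive means change under 2 fold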;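 further: initial absorbance extrapolated from kinetic A340 decline of NADH oxidation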
Fluor 339 460 = intrinsic fluorescence of library compounds, ex339/em460 – biochemical, MLSMR library, data from DPM-DC assay, artefact control, profiling panel. hit rate 5.5% among 65,000. AID 709. compound autofluorescence, ex339/em460 nm, NADH buffer; hits give high values; 1 = no-compound wells, NADH background. fluorescence fold increase at 10 µM;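 active means at 10 µM, mean starting fluorescence two-fold or more over control wells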;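 further: signal is the first read of a kinetic run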
DPM-DC inhibit = inhibitors of Streptococcus pneumoniae diphosphomevalonate decarboxylase; purified DPM-DC, PK/LDH coupled NADH fluorescence; calls only at 10 µM; hit rate 0.49% among 65,000; AID 556;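 active means the 320 compounds with the highest percent inhibition in the single-dose primary screen, excluding strongly autofluorescent ones, cut at about 32% in these data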;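 further: kinetic rate of NADH fluorescence loss reporting ADP formed by the decarboxylase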
Spn PMK inh = S. pneumoniae PMK inhibition; hit rate 0.49% among 65,000; inhibition, % at 10 µM; purified PMK, PK/LDH-coupled NADH absorbance 340 nm;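 active means top-ranked compounds by inhibition in the single 10 µM screen, taking a fixed number of the strongest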
Hits are given with their value.

What do the screens show for `Cc1nc2oc3ccccc3c(=O)c2c(=O)n1Cc1ccccc1`?
NADH coupling: inactive; Spn MK inh: inactive; A340 absorber: inactive; Fluor 339 460: inactive; DPM-DC inhibit: inactive; Spn PMK inh: inactive

How did Cc1ccc2c(N)c(C)ccc2c1 do in these assays?
NADH coupling: inactive; Spn MK inh: inactive; A340 absorber: inactive; Fluor 339 460: 3.7; Spn PMK inh: inactive

Results for CN1c2cccc3cccc(c23)N(C)C1(C)C ?
NADH coupling: inactive; Spn MK inh: inactive; A340 absorber: inactive; Fluor 339 460: 3.7; Spn PMK inh: inactive

Results for Cc1cc(C)c2c(N)c(C(=O)NCc3ccco3)sc2n1 ?
NADH coupling: inactive; Spn MK inh: inactive; A340 absorber: inactive; Fluor 339 460: 2.1; Spn PMK inh: inactive

What do the screens show for `Cc1ccc(S(=O)(=O)c2cc3c(=O)n4ccccc4nc3n(Cc3ccco3)c2=N)cc1`?
NADH coupling: inactive; Spn MK inh: inactive; A340 absorber: inactive; Fluor 339 460: 3.6; Spn PMK inh: inactive

Results for CCN1CCN(c2ncc3c(n2)CC(c2cc(OC)c(OC)c(OC)c2)CC3=O)CC1 (stereo not drawn) ?
NADH coupling: inactive; Spn MK inh: inactive; A340 absorber: inactive; Fluor 339 460: inactive; DPM-DC inhibit: inactive; Spn PMK inh: inactive

How did Cc1ccccc1-n1nnnc1SCc1ncc(-c2ccccc2)o1 do in these assays?
NADH coupling: inactive; Spn MK inh: inactive; A340 absorber: inactive; Fluor 339 460: inactive; DPM-DC inhibit: inactive; Spn PMK inh: inactive

How did COCCn1c(-c2ccc(-c3ccccc3Cl)o2)nc2c1c(=O)[nH]c(=O)n2CC(C)C do in these assays?
NADH coupling: inactive; Spn MK inh: inactive; A340 absorber: inactive; Fluor 339 460: 2.1; Spn PMK inh: inactive

Results for Cc1ccc(NC(=O)CSc2nnc(Cn3c(=O)sc4ccccc43)n2C)cc1Cl ?
NADH coupling: inactive; Spn MK inh: inactive; A340 absorber: inactive; Fluor 339 460: inactive; DPM-DC inhibit: inactive; Spn PMK inh: 29

Results for O=C(CSc1nc(-c2ccco2)cc(C(F)(F)F)n1)NCC1CCCO1 (stereo not drawn) ?
NADH coupling: inactive; Spn MK inh: inactive; A340 absorber: inactive; Fluor 339 460: inactive; DPM-DC inhibit: inactive; Spn PMK inh: inactive

What do the screens show for `CCOC(=O)c1ccccc1NC(=O)CSc1nnc(Cc2cccn2C)n1-c1ccc(C)cc1`?
NADH coupling: inactive; Spn MK inh: inactive; A340 absorber: inactive; Fluor 339 460: 2.01; DPM-DC inhibit: inactive; Spn PMK inh: inactive

What do the screens show for `CCOC(=O)c1[nH]c(C)c(C(=O)OCc2c(C)noc2C)c1C`?
NADH coupling: inactive; Spn MK inh: inactive; A340 absorber: inactive; Fluor 339 460: inactive; DPM-DC inhibit: inactive; Spn PMK inh: inactive

What do the screens show for `CC(=O)c1cccc(S(=O)(=O)N2CCN(c3nc4cc(C)cc(C)c4cc3C#N)CC2)c1`?
NADH coupling: inactive; Spn MK inh: inactive; A340 absorber: inactive; Fluor 339 460: 2.2; DPM-DC inhibit: inactive; Spn PMK inh: inactive

How did CCC(=O)Nc1nnc(-c2ccc(OC)cc2)o1 do in these assays?
NADH coupling: inactive; Spn MK inh: inactive; A340 absorber: inactive; Fluor 339 460: inactive; DPM-DC inhibit: inactive; Spn PMK inh: inactive

Results for CN(C(=O)c1cccc(C#N)c1)c1nnc(C2CCOC2)s1 (stereo not drawn) ?
NADH coupling: inactive; Spn MK inh: inactive; A340 absorber: inactive; Fluor 339 460: inactive; DPM-DC inhibit: inactive; Spn PMK inh: inactive

How did CCOC(=O)C(C(=O)OCC)C(=O)c1cc(OC)c(OC)c(OC)c1 do in these assays?
NADH coupling: inactive; Spn MK inh: inactive; A340 absorber: inactive; Fluor 339 460: inactive; DPM-DC inhibit: inactive; Spn PMK inh: inactive

Results for CC1CN(C(=O)C(C)Sc2nc3ccccc3s2)CC(C)O1 (stereo not drawn) ?
NADH coupling: inactive; Spn MK inh: inactive; A340 absorber: inactive; Fluor 339 460: inactive; DPM-DC inhibit: inactive; Spn PMK inh: inactive

How did COc1ccccc1NC(=O)c1cc2ccc(O)cc2o/c1=N\O do in these assays?
NADH coupling: inactive; Spn MK inh: inactive; A340 absorber: inactive; Fluor 339 460: inactive; DPM-DC inhibit: inactive; Spn PMK inh: inactive

How did CCOc1ccccc1NC(=O)CSc1ccccc1 do in these assays?
NADH coupling: inactive; Spn MK inh: inactive; A340 absorber: inactive; Fluor 339 460: inactive; DPM-DC inhibit: inactive; Spn PMK inh: inactive

What do the screens show for `CCOCC(O)CS(=O)(=O)c1ccccn1` (stereo not drawn)?
NADH coupling: inactive; Spn MK inh: inactive; A340 absorber: inactive; Fluor 339 460: inactive; DPM-DC inhibit: inactive; Spn PMK inh: inactive

Results for CN(C)c1oc(-c2ccccc2Cl)nc1C#N ?
NADH coupling: inactive; Spn MK inh: inactive; A340 absorber: inactive; Fluor 339 460: 2.7; DPM-DC inhibit: inactive; Spn PMK inh: inactive

How did COc1ccc(OC)c(NC(=O)CNC(=O)Cn2ccc3ccccc3c2=O)c1 do in these assays?
NADH coupling: inactive; Spn MK inh: inactive; A340 absorber: inactive; Fluor 339 460: inactive; DPM-DC inhibit: inactive; Spn PMK inh: 30.0

Results for CCOC(=O)c1cc2c(=O)n3ccccc3nc2n(CCCOC)c1=NC(=O)c1cccnc1 ?
NADH coupling: inactive; Spn MK inh: inactive; A340 absorber: inactive; Fluor 339 460: inactive; DPM-DC inhibit: inactive; Spn PMK inh: inactive

How did COc1cc(CN2CCC(C(=O)N3CCCC(C)C3)CC2)cc(Br)c1O (stereo not drawn) do in these assays?
NADH coupling: inactive; Spn MK inh: inactive; A340 absorber: inactive; Fluor 339 460: inactive; DPM-DC inhibit: inactive; Spn PMK inh: inactive

What do the screens show for `COC(=O)c1ccc(-c2cc(C(=O)O)c3cc4c(cc3n2)OCCO4)cc1`?
NADH coupling: inactive; Spn MK inh: inactive; A340 absorber: inactive; Fluor 339 460: 4.9; Spn PMK inh: inactive

How did COC(=O)Nc1c(-c2ccccc2)nc2ccc(C)cn12 do in these assays?
NADH coupling: inactive; Spn MK inh: inactive; A340 absorber: inactive; Fluor 339 460: 3.77; Spn PMK inh: inactive

Results for Cc1ccc(S(=O)(=O)c2c(N)n(NC(=O)C3CC3)c3nc4ccccc4nc23)cc1 ?
NADH coupling: inactive; Spn MK inh: inactive; A340 absorber: inactive; Fluor 339 460: 3.8; Spn PMK inh: inactive

How did O=C(Nc1ccc(N2CCN(Cc3ccccc3)CC2)cc1)c1cccnc1 do in these assays?
NADH coupling: inactive; Spn MK inh: inactive; A340 absorber: inactive; Fluor 339 460: inactive; DPM-DC inhibit: inactive; Spn PMK inh: inactive

Results for COCc1cc(C)nc2sc(C(=O)Nc3nccs3)c(N)c12 ?
NADH coupling: inactive; Spn MK inh: inactive; A340 absorber: inactive; Fluor 339 460: 2.2; Spn PMK inh: inactive

What do the screens show for `Cc1cc(-c2ccccc2)nc(N2CCC(C(=O)NC(C)C)CC2)n1`?
NADH coupling: inactive; Spn MK inh: inactive; A340 absorber: inactive; Fluor 339 460: 3.3; DPM-DC inhibit: active; Spn PMK inh: inactive

How did Cc1ccc2nc(-c3ccccn3)cc(C(=O)NC3CCN(C)CC3)c2c1 do in these assays?
NADH coupling: inactive; Spn MK inh: inactive; A340 absorber: inactive; Fluor 339 460: 3; DPM-DC inhibit: inactive; Spn PMK inh: inactive

Results for CN(C)S(=O)(=O)c1ccc(N2CCOCC2)nc1 ?
NADH coupling: inactive; Spn MK inh: inactive; A340 absorber: inactive; Fluor 339 460: inactive; DPM-DC inhibit: inactive; Spn PMK inh: inactive
